# Only some compounds are listed: those with a hit (about 2.6% of all), similar ones and a draw of the others.
# HTT prom inh = inhibits huntingtin promoter activity. HEK293 HTT promoter firefly luciferase reporter, 24 h. Potency, µM (top dose mostly 57.5 µM), hits mostly inhibitors. hit rate 0.93% among 48,000; further: nearly all actives have a fitted effect of over 50% in size
#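 HEK293 luciferase promoter-reporter cells (2,500/well) plated 24 h, then compounds added at up to 57.5 uM final for 24 h at 37 °C. Firefly luminescence by Dual-Glo, normalized to vehicle (0%) and zero RLU (-100%).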
# HTT-AS act = HTT-AS promoter activation; HEK293 HTT-AS promoter firefly luciferase reporter, 24 h; response scale: percent change from vehicle, -100% = no light; Potency, µM (titrated, usually from 57.5 µM), most hits filed as activators; hit rate 0.24% among 48,000; AID 1508624; further: nearly all actives have a fitted effect of over 55% in size
#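 HEK293 Fluc reporter, 2,500 cells/well, 24 h pre-culture; cpds up to 57.5 uM final, 24 h 37 degrees C; Dual-Glo, 10 min RT; normalized vehicle = 0%, zero RLU = -100%.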
# FH mod = Identification of activators of human fumarate hydratase by quantitative high-throughput screening; Fumarate hydratase, mitochondrial (Homo sapiens), P07954; FH coupled MDH/diaphorase resazurin fluorescence, 15 min; AID 1347055, 2019; hit rate 0.22% among 54,000; Potency, µM (highest dose often 79.9 µM), usual class: inhibitors; further: the screen sought activators but most active calls are inhibition curves; nearly all actives have a fitted effect of over 45% in size
# Target sequence (P07954 whole entry, looked up): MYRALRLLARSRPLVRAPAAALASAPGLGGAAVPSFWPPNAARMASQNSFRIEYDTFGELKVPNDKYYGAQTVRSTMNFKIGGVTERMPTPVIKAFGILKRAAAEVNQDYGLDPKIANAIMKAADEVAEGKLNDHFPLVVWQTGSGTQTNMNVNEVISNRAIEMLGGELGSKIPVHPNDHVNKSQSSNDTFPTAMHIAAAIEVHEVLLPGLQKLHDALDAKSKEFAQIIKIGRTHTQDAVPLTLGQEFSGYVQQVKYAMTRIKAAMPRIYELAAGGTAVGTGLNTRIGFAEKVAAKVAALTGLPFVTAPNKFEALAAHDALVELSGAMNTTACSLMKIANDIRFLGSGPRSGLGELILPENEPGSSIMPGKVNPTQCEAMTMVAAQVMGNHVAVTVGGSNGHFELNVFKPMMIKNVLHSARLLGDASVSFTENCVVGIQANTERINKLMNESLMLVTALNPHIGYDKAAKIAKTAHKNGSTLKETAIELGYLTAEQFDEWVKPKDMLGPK
# NTMT1 inh = NTMT1 methyltransferase inhibition; hit rate 2.5% among 59,000; NTMT1 MTase-Glo SAH luminescence, purified enzyme; Potency, µM (top dose mostly 114 µM), most hits filed as inhibitors; Q9BV86; further: nearly all actives have a fitted effect of over 65% in size
# Hits are given with their value; . = inactive; ? = inconclusive; / = no result given; ! = repeats disagree; [ ] = another dose, or the depositor's remark. The call rests on the fitted dose curve; in most records, active means well fitted curve in the direction sought with a large enough effect; inconclusive means small, poorly fitted or top-dose-only effect, or another doubt; inactive means no such curve, though single readings can be large; an effect the other way counts as inactive or inconclusive.
SMILES,HTT prom inh,HTT-AS act,FH mod,NTMT1 inh
O=C(Nc1ccc2nc(SCC(=O)N3CCCC3)sc2c1)c1cccc(F)c1,.,.,.,89µM
CC(=O)c1ccc(NC(=O)CC2Nc3cc(C)c(C)cc3NC2=O)cc1 (configuration not stated),?,.,.,.
O=C(O)C(O)Cc1ccc(O)c(O)c1 (configuration not stated),.,.,.,89.1µM!
COc1ccc(CCNS(=O)(=O)c2ccc(N3CCCCS3(=O)=O)cc2)cc1,?,.,.,.
NC(=O)C1CCN(c2ncc(Br)s2)CC1,/,/,/,39.8µM
O=C(c1ccc(Nc2nccc(-c3cc4ccccc4s3)n2)cc1)N1CCC(N2CCCC2)CC1,.,.,.,28µM!
CN1CCN(C(=O)c2ccc3cc(CCNc4ncnc5ccc(C#N)cc45)ccc3c2)CC1,/,/,.,.
O=C(CSc1nnc(-c2ccccc2F)o1)Nc1ccccc1Cl,.,2.2µM,.,?
Cc1cccc(-c2[nH]c(C(C)(C)C)nc2-c2ccc3c(c2)OCO3)n1,?,.,.,.
Fc1ccc(-n2ncc3c(NCCCn4ccnc4)ncnc32)cc1,.,2.8µM,.,.
COCCn1c2c([n+](Cc3cnccn3)c1C)C(=O)c1ccccc1C2=O,?,.,22µM,?
CC(C)(C)OC(=O)N[C@@H](Cc1ccc(O[S+](=O)([O-])c2cccnc2)cc1)C(=O)N1CCN(c2ccccc2)CC1,/,/,/,.
COc1cc(CNC(=O)c2ccc3nc(Cc4ccccc4)oc3c2)cc(OC)c1OC,14.1µM,.,?,.
COc1ccc(N2CCN(C(=O)c3cn(CC(C)C)c(=O)c4c3c3ccccc3n4C)CC2)cc1,.,.,32µM,.
COc1ccc(-c2cnc(N3CCC(C(N)=O)CC3)s2)cc1OC,/,/,/,.
Cc1ccc(S(=O)(=O)c2nnn3c2nc(NCc2ccccc2)c2sccc23)cc1,.,.,.,.
CC(C)c1cc(C(C)C)c(CC(=O)NS(=O)(=O)Oc2c(C(C)C)cccc2C(C)C)c(C(C)C)c1,?,.,.,40µM!
CCc1ccccc1NC(=O)Nc1nnc(N2CCCC2)s1,.,.,.,.
O=c1cc(-c2ccccc2)oc2cc(O)c(O)c(O)c12,.,?,?,28µM!
COC(=O)[C@H](O)[C@H]1C(C)(C)[C@H](OC(=O)C(C)C)[C@@]2(O)C(=O)[C@]1(C)C1CC[C@]3(C)C(CC(=O)O[C@H]3c3ccoc3)[C@]13O[C@@H]32 (some centres not stated),/,/,.,.[12.6 µM]
COc1ccc(NS(=O)(=O)c2ccc(-n3cccn3)cc2)cc1OC,7.94µM,.,.,.
COC(=O)C(CC1(O)c2ccccc2N2C(=O)C(C)(C)N(O)C21)n1cnc2ccccc2c1=O (configuration not stated),/,/,.,.
O=[N+]([O-])c1ccc(/C=N\O)o1,.,.,.,.
Cc1nn2c(=O)cc(COC(=O)c3cccc(NC(=O)COc4ccccc4C)c3)nc2s1,3.16µM,.,?,.
CC1CCC2C(C)(C)C(O)CCC2(C)C12Cc1c(O)cc3c(c1O2)C(N)=NC3 (configuration not stated),/,/,.,.
SMILES,HTT prom inh,HTT-AS act,FH mod,NTMT1 inh
C/C=C/C(O)C1OC(=O)CC1Nc1ccc(C(=O)O)cc1 (configuration not stated),/,/,.,.
COC(=O)C1CCN(C(=O)c2ccc3c(c2)ncn3-c2cccc(C)c2)CC1,/,/,/,.
Cc1cccc(NC(=O)c2c(NC(=O)c3ccccc3)sc3c2CCC3)c1,.,.,.,.
Cc1ccc(NS(=O)(=O)c2cc3c(cc2Cl)NC(=O)CO3)cc1Cl,/,/,/,.
COc1ccc(NS(=O)(=O)c2ccc3c(c2)CCCN3C(=O)C2CCC2)cc1OC,1.8µM,.,.,.
O=C(c1ccc(F)cc1)N1CCC(c2nc3ccccc3s2)CC1,?,.[11.5 µM],.,.
C[C@H](Cc1ccc(O)c(O)c1)[C@@H](C)Cc1ccc(O)c(O)c1,?,.,?,7.94µM
COc1ccc(Cn2c(CO)cnc2SCc2ccc(C)cc2)cc1,.,?,.,.
CC(C)CC(=O)OC1OC=C(CO[C@@H]2O[C@H](CO)[C@@H](O)[C@H](O)[C@H]2O)C2CC(O)C(O)(CO)C12 (some centres not stated),/,/,.,.
CCc1ccc(NCc2cccn2-c2nnc(N3CCCCCC3)s2)cc1,10µM,.,.,.
CCc1cccc(NS(=O)(=O)c2ccc(-n3cccn3)cc2)c1,35.5µM,.,.,.
COc1ccc2c(c1)Oc1nc(-c3ccc(C)cc3)nc(SCC(=O)Nc3cccc(C(=O)O)c3)c1C2,/,/,/,22µM
Cc1ccc(CN(C(=O)c2ccc(C(C)(C)C)cc2)c2ccccn2)o1,?,.,.,.
COC(=O)c1ccc(NC(=O)CC2Nc3cc(C)c(C)cc3NC2=O)cc1 (configuration not stated),25µM,.,.,.
NC(N)=NN=C(/C=C/c1ccc([N+](=O)[O-])o1)/C=C/c1ccc([N+](=O)[O-])o1,?,.,.,40µM
CCOc1ccc2ncc3c(-c4cccc(OC)c4)nn(-c4ccccc4)c3c2c1,.,.,.,89µM
CCc1ccc(Nc2ncnc3sc4c(c23)CCCC4)cc1,.,.,.,.
COC(=O)Nc1sc2c(c1-c1nc3ccccc3s1)CCNC2,/,/,/,.
CC[C@H]1OC(=O)[C@](C)(F)C(=O)[C@H](C)[C@@H](O[C@@H]2O[C@H](C)C[C@H](N(C)C)[C@H]2O)[C@](C)(OC)C[C@@H](C)C(=O)[C@@H](C)[C@H]2N(CCCCn3cc(-c4cccc(N)c4)nn3)C(=O)O[C@]12C,/,/,.,.
COc1ccc(-c2nc(CSCC(=O)N3CCN(c4cc(Cl)ccc4C)CC3)c(C)o2)cc1,13µM,.,?,.
CCOc1ccc(-c2nc(CSCC(=O)N3CCN(c4ccc(F)cc4)CC3)c(C)o2)cc1,.,.,.,.
NS(=O)(=O)c1ccc(Cc2c(-c3cccc(-c4ccccc4)c3)nn(-c3nc(C(=O)O)cs3)c2CC2CC2)cc1,/,/,/,45µM
Cc1ccc(-c2nn3c(-c4ccccc4)nnc3s2)cc1NC(=O)c1ccc(-c2cccc(Cl)c2)o1,/,/,/,.
CCCC(=O)N(c1ccc2oc(C)c(C(C)=O)c2c1)S(=O)(=O)c1ccc(C)cc1,.,.,.,.
Cn1c(=O)c(=O)n(C)c2cc(S(=O)(=O)N3CCCC3C(=O)Nc3ccc(F)cc3)ccc21 (configuration not stated),.,.,.,.
SMILES,HTT prom inh,HTT-AS act,FH mod,NTMT1 inh
O=c1c(O)c(-c2cc(O)c(O)c(O)c2)oc2cc(O)cc(O)c12,.,.,.,28.2µM!
CC(CNC(=O)c1cnn(-c2ccc(F)cc2)c1-n1cccc1)c1ccccc1 (configuration not stated),?,.,.,79µM
O=C(Nc1cccc2c1cnn2-c1ccc(F)cc1)c1ccccn1,/,/,/,.
C[N+](C)([O-])CCNc1ccc(NCC[N+](C)(C)[O-])c2c1C(=O)c1c(O)ccc(O)c1C2=O,.,.,.,?
Nc1ncnc2c1ncn2[C@@H]1O[C@H](CN[S+](=O)([O-])NC(=O)c2cccc(-c3noc(-c4ccccc4F)n3)c2)[C@@H](O)[C@H]1O,/,/,/,0.891µM
CC1CCCC(O)CCC/C=C/c2cc(OS(=O)(=O)O)cc(O)c2C(=O)O1 (configuration not stated),/,/,.,13µM
C=C1C(=O)OC2CC(C)=C(C(C)CCCO)C(O)C12 (configuration not stated),/,/,.,.

# Screening data from PubChem.
